# Source: PubChem BioAssay AID624287 (National Center for Advancing Translational Sciences (NCATS), 2012)
# Hit rate of the full screen: of about 340,000 compounds, about 420 (0.12%) were called active. Inconclusive results (about 10%) are left out. The sample holds actives, similar compounds and a random draw of the others, so the mix is not that of the screen. Unmarked numbers belong to inactive results. Calls follow the shape of the dose curve; as a rule, active = well fitted activation curve with a large enough effect; inconclusive = small, poorly fitted or top-dose-only effect, or another doubt; inactive = no such curve, though single readings can be large or run the other way; cell line not stated here.
# Experiment: qHTS for Agonist of gsp, the Etiologic Mutation Responsible for Fibrous Dysplasia/McCune-Albright Syndrome: qHTS; also: nearly all actives have a fitted effect of over 60% in size;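 as to activation (cAMP increase): phosphodiesterase inhibitor Ro 20-1724 added with compounds to block cAMP breakdown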
# Conditions: gsp mutant cells, cAMP HTRF, 30 min; series mostly up to 76.9 µM; activation (cAMP increase): at the top concentration
# From the text: McCune-Albright syndrome (MAS) is a rare disease caused by somatic mutations in Gsgsp), a widely expressed protein central in signal transduction from G-coupled protein receptors (GPCRs). The disease symptoms are diverse, owing to the fact that the patients are mosaics with varying degrees of tissue involvement. Greater than 90% of the mutations in Gs in MAS occur at the R201 position and are equally divided between R201H and R201C. The R201 residue is central in the intrinsic GTPase activity of Gs and the H and C mutations lead to loss of, or impairment of, the GTPase activity. The intrinsic GTPase activity is necessary to terminate the interaction between Gs and adenylate cyclase, and to terminate the cAMP-mediated signaling of the given GPCR pathway. Thus, these activating mutations lead to ligand-independent activation of GPCR pathways. The tissue phenotype is determined by the role of Gs in the function of a given cell, and excess Gs/cAMP signaling in that cell. For example, pituitary somatotrophs overproduce growth hormone in a growth hormone releasing hormone-independent fashion, and gigantism/acromegaly ensues. Skeletal stem cells in the bone marrow behave as if they are under constant parathyroid hormone stimulation and fail to differentiate into osteoblasts and osteocytes, and proliferate as immature osteogenic cells and lead to the marrow fibrosis of fibrous dysplasia of bone. The goal of this project is to identify molecules with stimulatory activity at gsp mutations that will not only allow for in-depth study of the underlying molecular and cellular pathophysiology, but also serve as compounds from which drugs to treat FD/MAS can be developed NIH Chemical Genomics Center [NCGC] NIH Molecular Libraries Probe Centers Network [MLPCN] MLPCN Grant: IRP-FT-DE-2011-01 Assay Submitter (PI): Michael Collins, NIDCR
# 1.#Seed 2000 cells/well in 6 ul DMEM 10% FBS, 1% Pen/Strep, 0.5 mg/ml G418 2.#Incubate 16-24 hr at 37C, 5% CO2, 95% humidity 3.#Aspirate leaving 1 ul residual volume 4.#Dispense 5 ul/well DPBS + 1 mM CaCl2, 0.5 mM MgCl2, 0.05% BSA, 0.005% Tween 20 5.#Aspirate leaving 2 ul residual volume 6.#Dispense 23 nl/well compounds in DMSO 7.#Dispense 1 ul/well 300 uM Ro-20174 in DMEM 10% FBS 8.#Incubate 30 min at 37C, 5% CO2, 95% humidity 9.#Dispense 1.5 ul/well HTRF reagent: cAMP-d2 in lysis buffer 10.#Dispense 1.5 ul/well HTRF reagent: anti-cAMP antibody-K in lysis buffer 11.#Incubate 30 min at room temperature 12.#Detect HTRF signal using EnVision plate reader
# Potency is read from the fitted curve at half-maximal effect.
SMILES,activation (cAMP increase),Potency
Cc1ccc(S(=O)(=O)/N=C2\C=C(NS(=O)(=O)c3ccc(C)cc3)C(=O)c3ccccc32)cc1,-28%,–
CCn1c(SCC(=O)NCC2CCCO2)nc2ccccc21 (configuration not stated),11%,–
CNC(=O)C1CN(C(=O)c2cccc(S(=O)(=O)N3CCc4ccccc43)c2)c2ccccc2O1 (configuration not stated),-68%,–
COCCn1c(SCC(=O)Nc2ccc(F)cc2F)nc2c(c1=O)SCC2,-23.6%,–
O=C1C(=O)N(CCN2CCOCC2)C(c2cccc(Cl)c2)/C1=C(/O)c1ccc2c(c1)OCO2 (configuration not stated),–,12.6 µM (active)
COc1ccc(CN2C(=O)C(CC(=O)NCCCCc3ccccc3)CC(C(=O)N3CCOCC3)=C2C)cc1 (configuration not stated),-2.99%,–
O=C(NC(=S)Nc1ccccc1C(=O)O)c1ccc(-c2ccc(Br)cc2)o1,–,14.1 µM (active)
COc1ccccc1-c1n[nH]nc1C1=CC(=O)CC(C)(C)C1,-31.1%,–
CC(OC(=O)c1cccnc1Cl)C(=O)NC1CCCCC1 (configuration not stated),-7.18%,–
CC(OC(=O)c1ccc(NC(=O)CC#N)cc1)C(=O)Nc1ccc(S(=O)(=O)N2CCCC2)cc1 (configuration not stated),-14.8%,–
COc1ccc(OC)c(C(=O)NC2CCCc3c2cnn3-c2cc(C)cc(C)c2)c1 (configuration not stated),-55.3%,–
O=C(c1ncn2c1c(=O)[nH]c1ccccc12)N1CCc2ccccc2C1,-20.5%,–
O=C(COC(=O)/C=C/c1ccc(Cl)cc1)NC1CCS(=O)(=O)C1 (configuration not stated),7.94%,–
CSc1ncnc2c1ncn2CCCNCC1CCCCC1,-41.1%,–
CCc1ccccc1OCC(=O)Nc1nnc(C2CC2)s1,-18.6%,–
CCOC(=O)c1c(C)[nH]c(C)c1C(=O)COC(=O)/C=C/c1cccc([N+](=O)[O-])c1,-66.3%,–
COc1ccc(-c2c3c(=O)n(C)c(=O)n(C)c3cn2NC(C)=O)cc1,3.24%,–
Cc1ccc([C@H]2N[C@]3(CCCN(CC4CCCCC4)C3=O)[C@H]3C(=O)N(Cc4ccccc4)C(=O)[C@@H]23)cc1,0.257%,–
Cc1cccc(C(=O)NC2CCN(CC(=O)Nc3cccc(Cl)c3)CC2)c1,-42.7%,–
O=C1CCC(=O)N1CCC(=O)N(C(=O)NC1CCCCC1)C1CCCCC1,9.55%,–
O=C1C(=O)N(CCCN2CCOCC2)C(c2ccc([N+](=O)[O-])cc2)/C1=C(\O)c1ccc2c(c1)OCCO2 (configuration not stated),-0.162%,–
CCOC(=O)CNC(=O)CSc1ccc2nnc(-c3cccnc3)n2n1,37.7% [at 15.4 µM],–
CCOc1ncccc1C(=O)Nc1ccc2c(c1)OCCO2,13.9%,–
Cc1ccc2cccc([N+](=O)[O-])c2n1,-22.1%,–

SMILES,activation (cAMP increase),Potency
COCOCCn1cc(CN2CCS(=O)(=O)N(Cc3ccc(-c4ccccc4)cc3)C(CC(C)C)C2=O)nn1 (configuration not stated),-36.7%,–
CN(C(=O)COC(=O)Cn1cnc2c1c(=O)n(C)c(=O)n2C)C1(C#N)CCCCC1,–,28.2 µM (active)
C[C@@H]1CN([C@@H](C)CO)C(=O)c2cc(Br)cnc2O[C@H]1CN(C)Cc1ccc(-c2ccccc2)cc1,-22.2%,–
CCc1noc(C)c1C(=O)OCC(=O)c1ccc(NC(=O)CC(C)C)cc1,-39.5%,–
C=CCn1c(SCC(=O)CC(=O)OCC)nc2cc(C(=O)N3CCC(C(N)=O)CC3)ccc2c1=O,4.18% [at 15.4 µM],–
COc1ccc(-c2ccc(CN3C(CC(C)C)C(=O)N(Cc4cn(CC5CCCCC5)nn4)CCS3(=O)=O)cc2)cn1 (configuration not stated),-11.8%,–
CC1(C)NC(=O)N(CC(=O)Nc2ccc(-c3ccccc3)cc2)C1=O,-25.4%,–
CC(=O)Nn1cc2c(=O)n(C)c(=O)n(C)c2c1,–,7.94 µM (active)
O=C(NCCN1CCOCC1)C1CCN(S(=O)(=O)c2ccccc2)CC1,10.7%,–
CC1=C(C(=O)N(C)C)CC(CC(=O)NCCN2CCOCC2)C(=O)N1Cc1ccccc1 (configuration not stated),-32.8%,–
CCCc1c(C)nc2scc(-c3ccc(Cl)cc3)n2c1=O,4.2%,–
CC(=O)Nc1ccc2c3c(ccc([N+](=O)[O-])c13)CC2,32.7%,–
CN(C)C(CNC(=O)c1cccc(S(=O)(=O)N2CCc3ccccc3C2)c1)c1ccccc1 (configuration not stated),-30.2%,–
Cc1ccc(C(=O)N2CCCc3ccccc32)c(Cl)c1,5.11%,–
O=C1CC[C@@H](C(=O)N2CSC[C@@H]2C(=O)Nc2ccc(C(F)(F)F)cc2)N1,-72.2%,–
COc1cccc(/C=C2\SC(=S)N(CCCC(=O)N3CCOCC3)C2=O)c1,-22.2%,–
Cc1cc(C)nc(N/N=C/c2ccc([N+](=O)[O-])o2)n1,45%,–
COc1ccc(C(=O)NC2=NCCS2)c(OC)c1,-28.3%,–
COc1cc2nnn(-c3ccncc3)c2cc1OC,-62.2%,–
CCOc1cc(/C=N/NC(=O)c2ccncc2)cc(Br)c1O,-82.6%,–
C[C@H]1NS(=O)(=O)c2cc(Cl)ccc2O[C@@H]1c1ccccc1,-56.1%,–
COc1ccc(OC)c(NC(=O)C2CCCN2S(=O)(=O)c2ccc3c(c2)CC(C)N3C(C)=O)c1 (configuration not stated),-22.5%,–
O=C(O)C1=C(C(=O)O)C2CCC1C2,13.7%,–
